Among the data in PubChem BioAssay (EPA / NIEHS) are outcome and AC50 values, retold here.

Structures are written as SMILES. Records with an inconclusive call do not appear. Some compounds were tested as several samples or in several runs, with calls that do not always agree. Calls of active or inactive are those of the source. Rule for the calls: active = hit-call score of the fitted dose curve at least 0.9, where 1 is the maximum; inconclusive = response in the unintended direction; inactive = score below 0.9.

What is called AC50 is the midpoint of the concentration-response curve, whichever way the signal moves.

This test deals with human Peroxisome Proliferator-activated Receptor delta (PPARd), PPARD (gene 5467) (UniProt Q03181). The test can be described thus: ATG_PPARd_TRANS: Attagene TRANS-FACTORIAL HepG2 Assay for human Peroxisome Proliferator-activated Receptor delta (PPARd) (AID 2283002). Here is the method: ATG_TRANS is a cell-based, multiplexed-readout assay that uses HepG2, a human liver cell line, with measurements taken at 24 hours after chemical dosing in a 24-well plate.ATG_PPARd_TRANS is one of 30 assay component(s) measured or calculated from the ATG_TRANS assay. It is designed to make measurements of mRNA induction, a form of inducible reporter, as detected with fluorescence intensity signals by Reverse transcription polymerase chain reaction (RT-PCR) and Capillary electrophoresis technology.Data from the assay component ATG_PPARd_TRANS was analyzed into 1 assay endpoint. This assay endpoint, ATG_PPARd_TRANS, was analyzed in the positive analysis fitting direction relative to DMSO as the negative control and baseline of activity. Using a type of inducible reporter, measures of mRNA for gain-of-signal activity can be used to understand the reporter gene at the transcription factor-level as they relate to the gene PPARD. Furthermore, this assay endpoint can be referred to as a primary readout, because this assay has produced multiple assay endpoints where this one serves a reporter gene function. To generalize the intended target to other relatable targets, this assay endpoint is annotated to the nuclear receptor intended target family, where the subfamily is non-steroidal.
human Peroxisome Proliferator-activated Receptor delta (PPARd), PPARD (gene 5467), sequence (Q03181 whole entry, looked up): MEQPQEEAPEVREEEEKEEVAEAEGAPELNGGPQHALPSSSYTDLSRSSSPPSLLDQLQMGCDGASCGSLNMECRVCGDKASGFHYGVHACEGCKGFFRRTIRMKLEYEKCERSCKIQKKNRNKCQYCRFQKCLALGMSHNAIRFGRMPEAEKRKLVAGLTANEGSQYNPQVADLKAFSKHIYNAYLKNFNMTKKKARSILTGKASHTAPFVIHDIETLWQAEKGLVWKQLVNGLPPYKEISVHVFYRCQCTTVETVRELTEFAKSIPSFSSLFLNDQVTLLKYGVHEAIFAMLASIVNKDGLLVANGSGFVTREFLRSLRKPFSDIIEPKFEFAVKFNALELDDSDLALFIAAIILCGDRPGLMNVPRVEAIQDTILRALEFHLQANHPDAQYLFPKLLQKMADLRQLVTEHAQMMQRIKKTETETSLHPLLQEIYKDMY
Human liver HepG2 cells are transiently transfected with multiple reporter transcription units (MRTUs) in 6-well plates using FuGene 6 reagent (Roche; 3 ml FuGene/1 mg DNA). The MRTU constructs are regulated by a cis-regulating element (promoter). […] A major difference between the CIS and TRANS system is that in CIS activities of endogenous TFs are measured, whereas the TRANS assay evaluates changes in activities of exogenous, chimeric NR-Gal4 proteins. […] At the end of 24 hour incubation, total RNA was isolated using TriZol reagent (Invitrogen). The isolated RNA is then reverse-transcribed using oligo(dT) primer and Mo-MLV reverse transcriptase (Invitrogen) with DNAse I (Ambion) treatment for 30 min. The one-tenth of the produced cDNA was amplified by PCR using Taq DNA polymerase (Invitrogen) and two reporter sequence-specific primers. The PCR products were fluorescently labeled by primer extension with 6-arboxyfluorescein (6-FAM) 5'-labeled reporter sequence-specific primer (2 min at 95 C, 20 s at 68 C and 10 min at 72 C) and these products were digested with 5U of HpaI (New England Biolabs) for 2h at 37 C. The fragments were purified using Qiaquick PCR columns (Qiagen), analyzed on an ABI 3130xL genetic analyzer (Applied Biosystems) with peak positions identified by using a set of X-rhodamine (ROX)-labeled MapMarker1000 molecular weight standards (BioVentures). The raw capillary electrophoresis data was processed using Attagraph software (Attagene).
Turning to `CCC(C)N(C)C(=O)c1cc2ccccc2c(-c2ccccc2Cl)n1` (stereo not given), the molecule was called inactive.

For the molecule `O=C1CCCCC1`, the result was inactive.

As for `O=C(N[C@@H](c1ccccc1)[C@@H]1CCCCN1)c1cccc(C(F)(F)F)c1Cl`, the molecule was called inactive.

On to `CCc1nc(N)nc(N)c1-c1ccc(Cl)cc1`, for which the outcome was inactive.

`NC=O`: the molecule was called inactive.

With `CC(C)c1cccc(C(C)C)c1`, the molecule was classed as inactive.

On to `O=C(O)CN(CC(=O)O)CC(=O)O`, for which the molecule was called inactive.

As for `CC(=O)OCC(COC(C)=O)OC(C)=O`, the call was inactive.

Regarding `COC(=O)[C@H]1[C@H]2C[C@@H]3c4[nH]c5cc(OC)ccc5c4CCN3C[C@H]2C[C@@H](OC(=O)c2cc(OC)c(OC)c(OC)c2)[C@@H]1OC`, the call was inactive.

For `NC(=Nc1ccccc1)Nc1ccccc1`, the result was inactive.

With `CCCCCCCCCCCCCCCCO`, the molecule was called inactive.

In the case of `CC1(C)C(=O)NC(=O)N1CO`, the molecule was called inactive.

For `CC(C)(O)c1ccc(CNC(=O)c2cccnc2Oc2ccc(F)cc2)cc1`, the molecule was classed as inactive.

For the molecule `COc1ccc(OC(F)(F)F)cc1CN[C@H]1CCCN[C@H]1c1ccccc1`, the outcome was inactive.

For the molecule `CC(=O)O[C@]1(C(C)=O)CC[C@H]2[C@@H]3C=C(Cl)C4=CC(=O)[C@@H]5C[C@@H]5[C@]4(C)[C@H]3CC[C@@]21C`, the result was inactive and the AC50 was 100 µM (active).

Turning to `O=C(O)c1[nH]n(-c2ccc(S(=O)(=O)O)cc2)c(=O)c1N=Nc1ccc(S(=O)(=O)O)cc1`, the outcome was inactive.

Turning to `CO[C@@H]1COCC[C@@H]1N[C@@H]1CC[C@@](C(=O)N2CCc3ncc(C(F)(F)F)cc3C2)(C(C)C)C1`, the call was inactive.

On to `Cc1c(C)c2c(c(C)c1O)CCC(C)(COc1ccc(CC3SC(=O)NC3=O)cc1)O2` (stereo not given), for which the outcome was inactive.

With `O=C(O)c1cccnc1`, the outcome was inactive.

Consider `CN(C)C(=O)NC1(c2ccccc2)CCN(CCC[C@]2(c3ccc(Cl)c(Cl)c3)CCCN(C(=O)c3ccccc3)C2)CC1`, for which the molecule was called inactive.

Consider `O=C(Oc1ccccc1)c1cccc(C(=O)Oc2ccccc2)c1`, for which the molecule was called inactive.

With `CN(C)C(=O)NC1(c2ccccc2)CCN(CC[C@@]2(c3ccc(F)c(F)c3)CN(C(=O)c3ccccc3)CCO2)CC1`, the result was inactive.

On to `C=CCCCCCCCCCCCC`, for which the molecule was classed as inactive.

For the molecule `CN(C)CCCN1c2ccccc2Sc2ccc(Cl)cc21`, the result was inactive.

As to `NC1CCCCC1`, the molecule was classed as inactive.

`CCCCCCCCCC[N+](C)(C)[O-]`: the outcome was inactive.

With `CC(=O)OC1CC(C)OC(C)O1` (stereo not given), the result was inactive.

Turning to `CCCCC(CC)COP(=O)(OCC(CC)CCCC)OCC(CC)CCCC` (stereo not given), the molecule was classed as inactive.

For the molecule `CC(=O)[C@@]1(O)CC[C@H]2[C@@H]3CCC4=CC(=O)CC[C@]4(C)[C@H]3CC[C@@]21C`, the molecule was called inactive.

For `COC(=O)CCCC(=O)OC`, the molecule was called inactive.

On to `CCN(CC)CCOc1ccc(C(=C(Cl)c2ccccc2)c2ccccc2)cc1`, for which the molecule was classed as inactive.

Consider `CC(C)OC(=O)C(C)(C)Oc1ccc(C(=O)c2ccc(Cl)cc2)cc1`, for which the molecule was called inactive.

In the case of `CC(C)NCC(O)c1ccc(O)c(O)c1` (stereo not given), the result was inactive.

Take `Nc1nc(Cl)nc2c1ncn2[C@H]1C[C@H](O)[C@@H](CO)O1`: the molecule was classed as inactive.

For `CCCCCCC(C=O)=Cc1ccccc1`, the result was inactive.

Take `CCCCCCC(CCCCCCCCCCC(=O)OCC(COC(C)=O)OC(C)=O)OC(C)=O` (stereo not given): the molecule was called inactive.

On to `O=Cc1ccccc1C=O`, for which the result was inactive.

Consider `CCc1cc(C2=C(C(=O)O)N(c3ccccc3C(F)(F)F)S(=O)(=O)c3ccccc32)cc2c1OCO2`, for which the molecule was called inactive.

Regarding `COc1ccc(C(=O)Nc2nc3ccccc3c(NCc3ccccc3)c2C#N)cc1`, the call was inactive.
